Screening data (PubChem)
NPC1 prom act: activators of NPC1 promoter; Huh7 NPC1 promoter luciferase reporter, 24 h; Potency, µM (highest dose often 9.22 µM), without a hit: at the top dose activation, usual class: activators; hit rate 2.4% among 320,000; AID 485313; note: % of control where 0% means no effect; nearly all actives have a fitted effect of over 60% in size
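Luciferase expression driven by the NPC1 promoter was measured in stably transfected Huh7 cells after a 24 h compound incubation, using a luciferase reagent and a luminescence read.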
FLuc counter: inhibits or activates purified firefly luciferase, miR-21 counter-screen; purified FLuc, Km substrates, luminescence inhibition; Potency, µM (top dose mostly 57.5 µM), for the others: at the highest dose activity change, negative = inhibition, usual class: inhibitors; hit rate 6.9% among 360,000; AID 588342;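 note: plate controls were vehicle for no effect and reference inhibitor for full effect; nearly all actives have a fitted effect of over 55% in size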
Target sequence (P08659 whole entry, looked up): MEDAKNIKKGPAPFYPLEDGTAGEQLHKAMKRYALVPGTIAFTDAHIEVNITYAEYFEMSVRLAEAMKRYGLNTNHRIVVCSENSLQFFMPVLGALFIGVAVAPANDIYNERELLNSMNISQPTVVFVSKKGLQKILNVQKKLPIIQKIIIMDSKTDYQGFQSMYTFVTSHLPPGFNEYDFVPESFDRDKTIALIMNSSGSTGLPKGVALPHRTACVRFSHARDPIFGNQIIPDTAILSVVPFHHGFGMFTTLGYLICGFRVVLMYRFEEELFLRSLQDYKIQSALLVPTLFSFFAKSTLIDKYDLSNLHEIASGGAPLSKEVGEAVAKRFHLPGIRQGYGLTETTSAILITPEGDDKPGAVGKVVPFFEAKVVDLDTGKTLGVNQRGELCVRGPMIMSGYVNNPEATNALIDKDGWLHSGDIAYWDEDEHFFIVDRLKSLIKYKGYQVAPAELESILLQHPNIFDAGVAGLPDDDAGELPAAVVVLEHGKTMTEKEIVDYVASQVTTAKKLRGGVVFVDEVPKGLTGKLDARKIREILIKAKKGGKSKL
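Biochemical qHTS of compounds, final roughly 60 µM downward over six points, against 10 nM purified firefly luciferase using Km concentrations of substrates (10 uM D-luciferin, 10 uM ATP) in Tris acetate pH 7.5 buffer; luminescence output.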
ELG1 DNA repair: ELG1-dependent DNA repair inhibition; HEK293T ELG1-luciferase reporter, luminescence, 16 h; DNA damage induced by 5-fluorouridine; Potency, µM (titrated, usually from 46.1 µM), for the others: at the top dose activity change, negative = inhibition, actives largely listed as inhibitors; hit rate 2.3% among 330,000; note: % is set by controls: 0 for no effect and ±100 for the full control effect; nearly all actives have a fitted effect of over 55% in size
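In this reporter screen, reduction of luminescence relative to DMSO vehicle indicated activity. Compounds and 5-fluorouridine were added together to 2,000 cells per well, incubated for 16 hr at 37 °C, then developed with ONE-Glo.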
ELG1 genotox: genotoxicity induction in ELG1-luciferase HEK293T cells; HEK293T ELG1-luciferase reporter, luminescence, 16 h; Potency, µM (titrated, usually from 46 µM), for the others: top-dose activity change, positive = activation, most hits filed as activators; hit rate 1.3% among 330,000; AID 504466; note: % of control where 0% means no effect; nearly all actives have a fitted effect of over 60% in size
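ELG1-luciferase HEK293T cells, 2,000/well; compound pinned in; 16 hr, 37 °C, 5% CO2; ONE-Glo, 30 min RT; luminescence on CCD imager.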
SMN2 splice enh: enhancers of SMN2 splice variant expression. HEK293 SMN2-luciferase splicing reporter, luminescence, 30-36 h. hit rate 2.8% among 210,000. Potency, µM (highest dose often 46.1 µM), inactives show at the top dose activity change, positive = activation, hits mostly activators; note: % of control where 0% means no effect; nearly all actives have a fitted effect of over 55% in size
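HEK293 cells carry an SMN2 […]–luciferase reporter in which exon 7 inclusion puts luciferase in frame. Cells were plated 10-12 h before compound addition, then incubated 30-36 h at 37C. ONE-Glo luminescence was read; sodium butyrate at 4.5 mM final served as control.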
Rab9 prom act: activates the Rab9 promoter; Huh7 Rab9 promoter-luciferase reporter, luminescence, 24 h; Potency, µM (top dose mostly 9.22 µM), for the others: at the highest dose activation, negative = inhibition, actives largely listed as activators; hit rate 2.8% among 320,000; AID 485297; note: % of control where 0% means no effect; nearly all actives have a fitted effect of over 60% in size
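Huh7 cells stably carrying a Rab9 promoter-luciferase reporter, 1500 cells per well in OP-MEM I with 10% FBS, treated with compound 24 hours at 37C. Luciferase activity read by luminescence after 10 minutes with Amplite reagent.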
* hit, by the source's call; ? = inconclusive; · = not tested or not shown; ! = not active in a repeat; [ ] = remark or other dose. Rows were chosen to be rich in hits. Some 9.2% of all compounds tested hit in one or more screens of this group. Calls come from the whole dose curve; as a rule, active = well fitted curve in the direction sought with a large enough effect; inconclusive = small, poorly fitted or top-dose-only effect, or another doubt; inactive = no such curve, though single readings can be large; an effect the other way counts as inactive or inconclusive. Potency is the fitted concentration of half-maximal effect.

SMILES	NPC1 prom act	FLuc counter	ELG1 DNA repair	ELG1 genotox	SMN2 splice enh	Rab9 prom act
CC(=O)c1cccc(NC(=O)c2ccc(OC3CSC3)cc2)c1	22%	?	?	-11%	-42%	29%
CC(C)c1ccc(C2/C(=C(/O)c3ccc(F)cc3)C(=O)C(=O)N2CCCN2CCOCC2)cc1 (configuration not stated)	-5%	6%	4%	4%	·	-6%
CCN1CCOC(=O)C1CC(=O)Nc1ccc(C)c(Cl)c1 (configuration not stated)	·	-6%	·	·	2%	·
COc1ccc(-c2csc(-n3ncc(-c4cccs4)c3N)n2)cc1	-6%	4.3µM*	-17%	1%	-6%	6%
CC(=O)c1cccc(S(=O)(=O)N2CCC(C(=O)OC3CCOC3=O)CC2)c1 (configuration not stated)	-3%	·	17%	3%	·	-3%
N#C/C(=C/c1ccc(O)c(O)c1)c1nc2ccccc2[nH]1	0%	6.7µM*	?	18%	·	-5%
Clc1ccc(-c2nc(-c3cnccn3)no2)cc1	0.56µM*	2.4µM*	?	?	·	0.71µM*
Cc1cccc(N(C(=O)c2snc(C(N)=O)c2N)C(C(=O)NC2CCCC2)c2ccco2)c1 (configuration not stated)	3%	0%	?	3%	·	7%
COC(=O)C(CCSC)NC(=O)c1cc2c(n(-c3ccc(Cl)cc3)c1=O)CCCC2=O (configuration not stated)	·	-2%	·	·	-6%	·
COc1nnc(-c2ccc(N3CCCCC3)c(NC(=O)c3ccccc3Cl)c2)c2ccccc12	·	6%	·	·	31%	·
C=C1SC(Nc2c(C)cc(C)cc2C)=NC12CCCCC2	-4%	-4%	23µM*	-8%	·	-3%
O=c1c2ccccc2ncn1CCOc1ccccc1[N+](=O)[O-]	?	-17%	?	?	?	?
CC(C)C(=O)Nc1cccc(NC(=O)c2ccc(Cl)cc2Cl)c1	-1%	?	-20%	1%	9%	-3%
Cc1ccc(-c2cn3nc(C)c(C)nc3n2)cc1	?	0.67µM*	?	?	0.5µM*	0.18µM*
Cc1ccc(-c2cc(C(=O)NN=C3CCCC3)c3ccccc3n2)cc1	0%	4.3µM*	?	3%	-12%	-4%
CCC(C)C(NC(=O)c1ccccc1NC(=O)c1ccco1)C(=O)NNC(=O)c1ccncc1 (configuration not stated)	-2%	-12%	0%	3%	·	0%
O=C(Nc1cccnc1)c1ccc(CN2CCc3ccccc3C2)cc1	-14%	-17%	8.2µM*	-8%	-56%	-21%
Cc1ccc(N(C)C(=O)CCS(=O)(=O)c2cc3c(cc2Cl)NC(=O)CO3)cc1	1%	1.7µM*!	13%	1%	·	2%
O=C(N/N=C/C=C/c1ccccc1)c1ccccn1	?	17µM*	?	?	·	3.5µM*
COCCN(CC(=O)Nc1cccc(C)c1C)C(=O)c1ccc(S(=O)(=O)N2CCOCC2)cc1	2%	2%	6%	-1%	·	0%
O=C(Nc1ccccn1)c1ccc2c(=O)n3c(nc2c1)CCCCC3	1µM*	4.8µM*	?	?	·	0.56µM*
COc1ccc(S(=O)(=O)N2CCC(C(=O)Nc3ccccc3N3CCCCC3)CC2)cc1OC	-3%	-2%	?	-13%	·	1%
Cc1ccc2c(c1)c(N=Nc1cccc(C(=O)O)c1)c(O)n2C	17%	15µM*	?	6%	·	-1%
CCOC(=O)c1c(NC(=O)CN2CCCCC2)sc2c1CCN(C(=O)OCC)C2	-8%	-1%	?	-6%	-39%	-18%
CCCNC1=C(N(C(C)=O)c2cccc(F)c2)C(=O)c2ccccc2C1=O	-33%	0%	4.6µM*	-13%	-110%	-38%
SMILES	NPC1 prom act	FLuc counter	ELG1 DNA repair	ELG1 genotox	SMN2 splice enh	Rab9 prom act
Cc1ccc(Nc2nc(N)nc(CSc3nccn3C)n2)c(C)c1	?	?	?	15µM*	90%	?
CCOC(=O)c1ccc2nc(NC(C)=O)sc2c1	?	?	?	?	13µM*	2.2µM*
COc1ccc(NS(=O)(=O)c2cc(NC(=O)c3ccc(Cl)cc3)ccc2N2CCOCC2)cc1	·	·	9.2µM*	-1%	·	·
O=[N+]([O-])c1nn(-c2ccc3c(c2)OCCO3)n(O)c1=NCc1ccccc1Cl	?	6µM*	?	?	13µM*	?
Cc1ccc(C(=O)NC2CCN(CC(=O)NC3CCC(C)CC3)CC2)cc1 (configuration not stated)	-11%	-6%	-3%	-6%	·	2%
O=C(Cn1c(=O)n2nc(-c3cccc(F)c3)nc2c2ccccc21)N1CCN(c2ccccc2F)CC1	·	4%	·	·	·	·
COc1ccc(-n2nc(C(=O)Nc3cc(C)c(Cl)cc3OC)c3c4ccccc4n(C)c3c2=O)cc1	·	3%	·	·	-21%	·
O=C1NC(c2ccccc2Br)=N/C1=C\c1ccco1	13%	0.38µM*	?	?	·	?
CCOCC(=O)Nc1ccc(-c2cn3c(C)csc3n2)cc1	·	17µM*	·	·	·	·
COc1cccc(NC(=O)CSC2=C(C#N)C(c3ccco3)C3=C(CCCC3=O)N2)c1 (configuration not stated)	3%	-31%[2.3 µM]	-22%	1%	24%	1%
COc1ccc(-c2csc(Nc3ncccn3)n2)cc1C	0.71µM*	-16%	?	?	·	0.18µM*
CCOC(=O)c1ccc(NC(=O)c2c(C)[nH]c(C(=O)OCC)c2C)cc1	1%	1%	-19%	-6%	16%	-1%
CCOC(=O)c1nn(-c2ccc(C)cc2)cc1O	4.5µM*	7.6µM*	?	3.2µM*	?	?
COc1ccc(/C=N/Nc2ncnc3scc(-c4ccccc4)c23)cc1OC	-2%	?	18µM*	-9%	2%	7%
O=C(NCc1cccs1)c1cc(-c2ccc(O)cc2)on1	?	?	?	?	·	3.5µM*
CSC1=NC(NCCCO)c2c(sc3c2CC(C)(C)OC3)N1 (configuration not stated)	-2%	-2%	21µM*	-10%	-5%	-4%
Cc1ccc(NC(=S)N/N=C/c2c(C)nn(-c3ccccc3)c2N2CCCC2)cc1	3%	0%	25%	-3%	·	1%
CC(Oc1ccccc1F)C(=O)NNC(=O)CCNC(=O)c1ccco1 (configuration not stated)	0%	1%	8%	-3%	·	0%
Cc1cc2ncn(/N=C/c3ccc(-c4ccccc4)o3)c2cc1C	-2%	24µM*	-5%	-4%	16%	8%
Cc1ccccc1-c1cc(C(=O)NCc2ccc(OC(F)(F)F)cc2)n(CC2CC(c3cccnc3)=NO2)n1 (configuration not stated)	·	·	18µM*	-9%	·	·
CCCn1c(=S)[nH]c2cc(C(=O)N3CCN(C(=O)OCC)CC3)ccc2c1=O	-2%	2%	12%	-3%	·	-1%
Cc1ccc(NC2=CC(=O)CC(C)(C)C2)cc1Cl	2%	3%	-12%	-5%	·	-3%
